The source of these data is PubChem BioAssay (NCI).

Each structure is given as a SMILES string. The panel holds about 83,000 compounds, 20% with a hit somewhere; the sample as a whole holds those more often.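 Step 1: grow cells in 96-well plates. Step 2: add test compound at a single concentration. Step 3: incubate 48 h. Step 4: record percent growth.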 A number with no mark means an inactive call. Calls of active or inactive are those of the source. How the source made its calls: active means growth percent below 10; inactive means the rest.

This assay relates to MDA-MB-468 breast. Nature of the assay: NCI-60 one-dose screen, 48 h (100 = growth as untreated, 0 = no growth, -100 = all killed). As to conditions: 10 µM unless noted.
Turning to `O=C1NCC(c2cc3ccccc3[nH]c2=O)Nc2ccccc21` (configuration not stated), the growth is 97.5%.

As to `O=C1OCC2=C1C(c1cccc(Br)c1)c1cc3c(cc1N2CCO)OCCO3` (configuration not stated), the growth was 24.7%.

`C=C(C)[C@@H]1CC[C@]2(C(=O)N3CCN(C)CC3)CC[C@]3(C)[C@H](CC[C@@H]4[C@@]5(C)CCC(=O)C(C)(C)[C@@H]5CC[C@]43C)[C@@H]12`: the growth is 77.3%.

Turning to `O=C(N/N=C/C=C\c1ccccc1)C(=O)N/N=C/C=C/c1ccccc1`, the growth was 105%.

Consider `COC(=O)[C@H](Cc1cn(C)cn1)NC(=O)[C@@H](NC(=O)Nc1cc(C(F)(F)F)cc(C(F)(F)F)c1)C(C)(C)C`, for which the growth was -63.1% [100 µM] (active).

As for `COc1ccc(-c2nc3c(c(C)nn3-c3ccc(F)cc3)c(=O)[nH]2)cc1`, the growth is 88.9%.

As for `Cc1ccc(/C=C2\CN(Cc3cn(CCNc4ccnc5cc(Cl)ccc45)nn3)C/C(=C\c3ccc(C)cc3)C2=O)cc1`, the growth is -31.1% (active).

Consider `O=c1c2cc(F)ccc2sc2c(NCCCNCCO)nc3ccc(Cl)cc3c12`, for which the growth is 68.2%.

Regarding `CCCCCCCCCCCCCCCCCCNC(=S)N/N=C/c1ccc(OC)c(OC)c1`, the growth is 93.5%.

Consider `Nc1cc(-c2c[nH]c3ccccc23)nc2cc(-c3c[nH]c4ccccc34)nn12`, for which the growth is 52.1%.

As for `COc1ccc2c(c1OC)C(=O)O[C@H]2[C@H]1c2c(cc3c(c2OC)OCO3)CCN1C`, the growth is 90.3%.

Turning to `CC(C)[C@@H]1CC[C@@H]2[C@@H]1[C@H](OC(=O)/C=C/c1ccccc1)[C@]1(C(C)C)C[C@@H](OC(=O)CO)[C@@]2(C)O1`, the growth was 113%.
